High-throughput results as filed in PubChem.
Rows were chosen to be rich in hits. Some 1.7% of all compounds tested hit in one or more screens of this group.
PrP 5UTR inh = suppresses PrP 5' UTR mRNA reporter expression; AID 488862; inhibition, % (no concentration beside the values); actives 0.35% (n = 340,000); cell-based PrP 5' UTR mRNA reporter, plate reader; in the data active = inhibition above about 52%; note: 0 = median of the neutral control wells
Yp Topo-I inh = inhibitors of Yersinia pestis topoisomerase I; Y. pestis Topo-I cleavage product accumulation, plate reader; activity, % at 10 µM; actives 0.064% (n = 360,000); AID 504884; in the data active = activity above about 50%, passing the limit was not always enough; inconclusive = no clear call, values can overlap the other calls
PfHsp40 rescue = restores yeast growth despite PfHsp40 toxicity. AID 504582. growth rescue, % at 12.5 µM. S. cerevisiae expressing PfHsp40, growth rescue, ATP luminescence. actives 0.68% (n = 340,000); in the data active = growth rescue above about 28%, passing the limit was not always enough; inconclusive = no clear call, values can overlap the other calls;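 note: yeast W303a lacking pdr1 and pdr3 grown in galactose medium; growth measured after three days at 30 °C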
SSB-PriA inh = inhibitors of Klebsiella pneumoniae PriA binding to SSB C-terminal tail; AlphaScreen SSBct-PriA binding, biotinylated peptide; inhibition, % at 33 µM; actives 0.6% (n = 430,000); in the data active = inhibition mostly above about 37%, no sharp cut-off; inactive = mostly below about 20%;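 note: plate controls were negative control peptide for no effect and reference peptide for full effect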
BJeLR viability = kills HRASV12-expressing BJeLR cells; inhibition, % (concentration not given with the values); actives 0.17% (n = 300,000); BJeLR (HRASV12) viability, CellTiter-Glo ATP luminescence, 48 h; in the data active = inhibition above about 50%; inconclusive = no clear call, values can overlap the other calls
PrPC surface inh = reduces human prion protein on the cell surface; cell surface PrPC, TR-FRET read-out; inhibition, % at 13.8 µM; actives 0.43% (n = 370,000); in the data active = inhibition above about 24%; note: 0% = median of the test wells and 100% = reference compound wells
PrPC TRFRET cf = cell surface PrPC inhibition, TR-FRET confirmation | shares compounds with PrPC surface inh | cell surface PrPC level | inhibition, % at 13.8 µM | actives 65% (n = 1,500) | AID 743200; in the data active = inhibition above about 25%
LD9 cytotox = kills or reduces viability of LD9 cells in PrPc counter-screen | shares compounds with PrPC surface inh | LD9 cells cytotoxicity, luminescence viability | inhibition, % at 13.8 µM | actives 29% (n = 1,500) | AID 743201; in the data active = inhibition above about 9.5%
* = called active by the depositor; i = inactive; u = inconclusive; x = not tested or not shown.

SMILES	PrP 5UTR inh	Yp Topo-I inh	PfHsp40 rescue	SSB-PriA inh	BJeLR viability	PrPC surface inh	PrPC TRFRET cf	LD9 cytotox
CC1CC(C)C(=O)C(C(CC2CC(=O)NC(=O)C2)OC(=O)CC(=O)c2ccccc2)C1 (stereo not given)	28.0	6.5	0.0	-6.6	x	85.1*	94.9*	31.2*
COc1ccc(OC)c(C2C(C(N)=O)=C(C)Nc3nc(-c4cccc(Cl)c4)nn32)c1 (stereo not given)	-23.1	2.2	-0.9	-3.5	-0.3	42.4*	33.8*	0.4
C=C1[C@@H](C)[C@H]2[C@H](Cc3ccccc3)NC(=O)[C@]23OC(=O)/C=C/[C@H](O)CCC[C@@H](C)C/C=C/[C@H]3[C@@H]1O	25.8	2.7	0.6	x	25.0	41.3*	19.0	9.7*
Cn1c(C(F)(F)F)nn(CC(=O)NCC2CCCO2)c1=O (stereo not given)	x	x	x	-5.0	x	x	x	x
O=C([C@@H]1CC=CCC1)N1CCC(n2c(=O)[nH]c3ccccc3c2=O)CC1	x	x	x	-10.0	x	x	x	x
COC(=O)c1ccc(NC(=O)C(=O)NCC2CCN(Cc3ccccc3SC)CC2)cc1	x	x	x	3.0	x	x	x	x
CN(Cc1ccccc1)C1(CNC(=O)CCC(F)(F)F)Cc2ccccc2C1	-16.4	12.5	-0.5	-5.0	-2.8	25.5*	14.9	-0.4
COc1cccc(C2CC(c3ccc(C)cc3)Nc3nc(N)nn32)c1 (stereo not given)	-1.9	-10.1	-0.5	-4.0	0.4	-1.4	x	x
CC(=O)c1sccc1NC(=O)c1ccccc1C(=O)O	-7.6	5.5	0.3	-8.4	10.8	47.0*	109.0*	-5.6
CC(C)(C)c1ccc(SCCc2ccccn2)cc1	-83.5	-3.6	-0.3	-40.1	-2.7	-0.4	x	x
Nc1nc(N2CCCC2)ncc1S(=O)(=O)c1cccs1	x	x	x	6.0	x	x	x	x
O=C(Nc1ccc2c(c1)OCO2)c1cc(C2CCCN(C(=O)CCc3ccccc3)C2)on1 (stereo not given)	x	18.8	x	x	x	38.2*	25.4*	-1.0
O=C1CCCc2c1cc(-c1ccccc1)n2-c1ccc(O)cc1	-12.1	-5.7	-1.6	-9.0	-2.9	7.5	x	x
COc1ccc(CNCc2cc3c(cc2[N+](=O)[O-])OCO3)cc1	-11.3	-10.1	-0.4	13.1	-4.1	-20.6	x	x
CC1=C(C(=O)c2ccccc2)C(c2ccc(OC(F)F)cc2)NC(=S)N1 (stereo not given)	-32.1	-12.2	0.3	3.1	-1.6	49.8*	46.7*	3.6
S=C(Nc1ccc2nccnc2c1)N1CCCCCC1	x	x	x	21.6	x	x	x	x
COCCNC(=O)CSc1cc(-c2ccccc2)c2ccc(OC)cc2n1	7.5	-2.8	-0.2	6.7	1.0	32.5*	37.0*	-5.8
COc1cc(C=O)cc(OC)c1OS(=O)(=O)c1ccc(NC(C)=O)cc1	-23.3	0.4	0.2	-3.5	-0.1	4.5	x	x
Cn1c(=O)c2cc(NC(=O)CCc3ccc4c(c3)OCO4)ccc2n1Cc1ccc(F)cc1	x	35.2	x	x	x	31.4*	18.6	5.7
CC(C)c1ccccc1NC(=O)[C@@H]1COCC(=O)N1Cc1ccccc1	x	x	x	-8.0	x	x	x	x
Cc1ccc2[nH]c3c(=S)nc[nH]c3c2c1	-46.3	0.1	-0.5	-17.6	2.2	129.1*	147.3*	3.5
CC[C@@H](C(=O)[C@@H](C)[C@@H](O)[C@H](C)CCc1ccc(C)c(O)c1C(=O)O)[C@H]1O[C@](CC)([C@H]2CC[C@](O)(CC)[C@H](C)O2)C[C@@H]1C	-24.9	10.0	184.3*	2.1	2.2	75.5*	68.9*	43.8*
CCc1cc(=O)oc2cc(OC(C)=O)cc(OC(C)=O)c12	-4.3	-0.6	-1.1	-2.5	-3.3	47.4*	45.9*	-6.3
COc1ccccc1Cn1c(=S)[nH]c2ccc(F)cc2c1=O	-17.3	-3.5	-0.6	-3.4	-4.6	108.0*	131.3*	-4.6
CCc1nc2ccccc2c(C(=O)OCC(=O)Nc2cccc(S(=O)(=O)N3CCOCC3)c2)c1C	-19.2	3.4	-0.1	4.8	1.9	26.2*	12.1	10.3*
SMILES	PrP 5UTR inh	Yp Topo-I inh	PfHsp40 rescue	SSB-PriA inh	BJeLR viability	PrPC surface inh	PrPC TRFRET cf	LD9 cytotox
CCN1CCSc2ccc(C(=O)NCc3cc(Br)ccc3OC)cc21	-8.1	-12.9	-0.8	8.7	1.1	11.0	x	x
c1ccc(Cc2nnc(Sc3ccccc3)c3ccccc23)cc1	-70.3	18.7	0.1	-2.0	-3.0	52.5*	71.2*	-14.0
NC(=O)c1c(NC(=O)c2ccc([N+](=O)[O-])o2)sc2c1CCCC2	16.9	-3.9	0.1	-3.8	-7.7	-1.8	x	x
CCc1nonc1NC(=O)c1oc2cc(Br)ccc2c1C	-6.2	4.9	1.5	0.8	5.2	28.5*	90.7*	-4.6
O=C(Nc1ccn(Cc2ccccc2F)n1)c1ccc(COc2ccccc2Cl)cc1	20.5	12.5	0.4	-2.0	2.3	41.6*	30.9*	0.6
Cc1cccc(NS(=O)(=O)c2ccc3oc(=O)ccc3c2)c1C	2.1	-0.7	-0.3	3.6	2.4	37.2*	20.3	-5.8
C=C1C(=O)OC2CC1C(OC(C)=O)CC(C)=CCCC(C)=CCCC2(C)O (stereo not given)	x	26.1	x	x	x	28.7*	33.0*	42.9*
CCc1ccc(C(=O)NNc2cc(Cl)ccc2Cl)cc1	-18.9	-14.3	1.1	-16.1	5.3	27.9*	25.0*	5.1
CN(C)CC#CCNS(=O)(=O)c1cc(F)cc(F)c1	x	x	x	-12.0	x	x	x	x
C=C1C(C)C2C(Cc3ccccc3)NC(=O)C23C(OC(C)=O)C=CC(C)(O)CC(C)CC=CC3C1O (stereo not given)	1.8	-0.2	-0.2	-2.5	x	39.9*	32.0*	-0.1
CCOC(=O)c1c(/N=C/N(C)C)sc(/C=N/Nc2ccccc2)c1-c1ccccc1	-23.7	-5.6	-0.1	x	5.5	53.7*	39.8*	0.1
COc1cc(SC)ccc1C(=O)Nc1ccc(C)cc1C	-67.3	21.2	-0.6	-6.3	-9.1	13.7	x	x
C[C@@H]1COC(=O)[C@@H](Cc2ccc(F)cc2)C/C=C\C[C@@H](CC(=O)N(CCO)Cc2ccccc2)C(=O)N1	-26.1	2.8	0.1	-6.9	x	-0.9	x	x
COc1ccccc1NC(=O)NNC(=O)c1cccn(Cc2cccc(Cl)c2)c1=O	x	x	x	-7.0	x	x	x	x
O=C(NC(CO)(CO)CO)c1coc(=O)c(Br)c1	-4.9	8.8	-0.4	-13.4	3.1	45.8*	-4.5	-3.6
Cc1c(Cl)cccc1S(=O)(=O)NCCn1ccc(-c2ccccn2)n1	x	x	x	4.0	x	x	x	x
N#CC(C#N)=C(Nc1ccc(F)cc1)SCc1cccc(Br)c1	8.4	18.5	2.7	-2.3	37.3	32.1*	38.2*	31.8*
